Source: PubChem BioAssay AID2796 (The Scripps Research Institute Molecular Screening Center, 2010)
Hit rate of the full screen: of about 320,000 compounds, about 8,000 (2.5%) were called active. The entries come from a sample that favours actives as a whole. A number with no mark means an inactive call. No stated cut-off is given here; in the data, active means activation above about 47%; inactive means the rest.

molecular target: Aryl hydrocarbon receptor (Homo sapiens) (UniProt P35869); assay: AHR activators, primary screen, cell-based, luminescence, luciferase reporter, human (AID 2796); conditions: AHR-responsive luciferase reporter cells, at 5 µM, stronger effect = higher value;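 further: 0% = vehicle wells and 100% = reference agonist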
Sequence (P35869 whole entry, looked up): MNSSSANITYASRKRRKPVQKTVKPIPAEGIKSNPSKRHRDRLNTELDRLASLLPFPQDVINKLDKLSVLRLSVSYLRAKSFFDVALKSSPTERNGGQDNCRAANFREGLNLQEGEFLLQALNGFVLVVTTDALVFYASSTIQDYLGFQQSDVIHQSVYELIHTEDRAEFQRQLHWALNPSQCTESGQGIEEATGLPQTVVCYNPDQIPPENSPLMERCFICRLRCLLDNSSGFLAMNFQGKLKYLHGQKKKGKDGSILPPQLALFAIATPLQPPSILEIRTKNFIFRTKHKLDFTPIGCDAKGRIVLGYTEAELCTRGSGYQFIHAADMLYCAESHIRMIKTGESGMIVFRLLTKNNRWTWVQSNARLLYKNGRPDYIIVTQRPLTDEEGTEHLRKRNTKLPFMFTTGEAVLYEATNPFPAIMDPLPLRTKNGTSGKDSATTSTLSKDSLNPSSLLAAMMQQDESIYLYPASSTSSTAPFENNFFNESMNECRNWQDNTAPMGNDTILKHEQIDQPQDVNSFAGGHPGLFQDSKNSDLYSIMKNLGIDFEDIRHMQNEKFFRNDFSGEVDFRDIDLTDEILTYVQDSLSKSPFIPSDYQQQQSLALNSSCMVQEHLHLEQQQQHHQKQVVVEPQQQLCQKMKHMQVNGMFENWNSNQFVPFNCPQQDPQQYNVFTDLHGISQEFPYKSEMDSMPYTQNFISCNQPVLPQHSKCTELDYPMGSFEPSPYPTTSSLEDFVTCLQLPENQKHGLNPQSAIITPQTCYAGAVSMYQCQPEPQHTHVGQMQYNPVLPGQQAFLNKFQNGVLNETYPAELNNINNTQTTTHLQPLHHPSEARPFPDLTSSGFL

Row | Structure (SMILES) | activation
1 | COc1cc(NC(=O)c2cccs2)ccc1NC(=O)c1ccccc1Cl | -11.1%
2 | O=C(N/N=C/c1c[nH]c2ccccc12)c1ccccc1O | 19%
3 | Cc1cc(=O)oc2c(C(=O)c3ccccc3)c(OCC(N)=O)ccc12 | 3.98%
4 | CCOC(=O)c1ccc(NC(=O)C2CC(=O)N(c3ccc4c(c3)OCCO4)C2)cc1 (configuration not stated) | -1.04%
5 | COCCN(CCOC)S(=O)(=O)NC[C@H]1O[C@@H](n2cnc3c(N)ncnc32)[C@H](O)[C@@H]1O | 0.98%
6 | O=C(c1ccc(F)cc1)N1CCCC(C(=O)N2CCCCC2)C1 (configuration not stated) | -0.02%
7 | COc1cccc(NC(=O)COc2cc(C)cc3oc(=O)cc(C)c23)c1 | 12.3%
8 | Cc1nc2ccccc2n1CC(=O)N/N=C/c1cccnc1 | 2.29%
9 | O=C(Nc1cccnc1Cl)c1cc(-c2ccccc2O)on1 | 5.22%
10 | CSc1ncnc2sc(C)c(C)c12 | 1.25%
11 | O=C(Nc1cccn(Cc2ccccc2Cl)c1=O)NC1CCCCC1 | -0.61%
12 | CCCCCCC(=O)Nc1nc(C)c(-c2csc(Nc3cccc(OC)c3)n2)s1 | 34.4%
13 | Cc1ccc(-n2nc(C)c(/C=N/NC(=O)c3cccs3)c2Cl)cc1 | 11.5%
14 | CC(=O)c1cc2c(cc1N)OCO2 | 6.34%
15 | CCOC(=O)C1CCN(CC(=O)Nc2ccc(OC)c(S(=O)(=O)N3CCCCC3)c2)CC1 | -1.58%
16 | CCCn1c(=N)n(CC(=O)c2ccc(Cl)c(Cl)c2)c2ccccc21 | 66.2% (active)
17 | CCn1c2ccccc2c2cc(CC(N)=O)ccc21 | 1.45%
18 | CCc1ccc2oc(-c3ccc(N)cc3)nc2c1 | 78.3% (active)
19 | COc1cc2ccccc2cc1C(=O)N1CCOCC1 | 0.61%
20 | CCN1CCCC1CNC(=O)c1cc2c(=O)n(C)c3ccccc3c2n1C (configuration not stated) | 3.13%
21 | CCn1c(CSc2nncn2-c2ccc(OC)cc2)nc2cc(S(=O)(=O)N(C)C)ccc21 | -0.25%

Row | Structure (SMILES) | activation
22 | O=C(CCCN1CCc2[nH]c3ccc(F)cc3c2C1)c1ccc(F)cc1 | 2.64%
23 | Brc1ccc(-c2nnc(-c3ccccc3)o2)o1 | 70.7% (active)
24 | CN(C(=O)Cn1nnc(-c2ccc(F)cc2)n1)C1CCS(=O)(=O)C1 (configuration not stated) | -0.41%
25 | COc1cccc2cc(C(N)=O)/c(=N\NC(=O)c3ccccc3)oc12 | 8.63%
26 | O=C(NC(C(=O)NCCN1CCOCC1)C12CC3CC(CC(C3)C1)C2)C1CCCCC1 (configuration not stated) | 2.26%
27 | COc1ccccc1/C=C/C(=O)NC(=S)N1CCOCC1 | 43%
28 | COc1ccc(/C=C(\C#N)c2c[nH]c3ccccc23)cc1 | 53.6% (active)
29 | CC(=O)Nc1ccc(S(=O)(=O)NCCC(=O)N2CCN(c3ccccc3Cl)CC2)cc1 | 0.74%
30 | O=C(NCCCn1ccnc1)c1ccccc1F | 12.6%
31 | CNC(=O)c1c(NC(NC(=O)c2ccco2)C(=O)c2ccc(Cl)cc2)sc2c1CCCC2 (configuration not stated) | 1.8%
32 | O=C1NC(=O)C(c2ccc(Cl)cc2)N1 (configuration not stated) | -2.18%
33 | CCCCCC(=O)N1CCN(S(=O)(=O)c2ccc3c(c2)OCCCO3)CC1 | 1.73%
34 | COc1ccccc1-c1sc2ccccc2c1-c1ccc(C(C)=O)cc1 | 42.1%
35 | Clc1ccc(-c2nnc(SCc3nc4ccccc4s3)o2)cc1 | 18.2%
36 | COc1cccc(OC)c1C(=O)Nc1ccc(N2CCCCC2)cc1 | 79.6% (active)
37 | CN(CC(=O)NCc1ccncc1)S(=O)(=O)c1ccc(Br)cc1 | 5.25%
38 | Cc1ccc2c(Cl)c(C(=O)Nc3nn[nH]n3)sc2c1 | 1.09%
39 | COc1ccc(-c2csc(Cc3nc(O)cs3)n2)cc1 | 47.5% (active)
40 | O=C(c1cc(C(=O)N2CCN(c3ccc(F)cc3)CC2)cc([N+](=O)[O-])c1)N1CCN(c2ccc(F)cc2)CC1 | 3.86%
41 | COC(=O)[C@]1(C)N[C@H](CN(C)C(=O)c2ccc(C(C)(C)C)cc2)[C@@H]2C(=O)N(C)C(=O)[C@@H]21 | 0.09%
42 | O=c1[nH]c(-c2cccs2)nc2ccccc12 | 71.2% (active)

Row | Structure (SMILES) | activation
43 | Cc1nn(-c2ccccc2)nc1C(=O)OCC(=O)N1CCCCC1C (configuration not stated) | 4.35%
44 | Cc1ccc(NC(=O)c2sc3nc(N)c(C#N)cc3c2N)cc1 | 115% (active)
45 | CN(CCC1CCOCC1)C(=O)CC1C(=O)NCCN1Cc1cccc(F)c1 (configuration not stated) | -2.39%
46 | NS(=O)(=O)c1ccc(N=Cc2ccc(Br)s2)cc1 | 3.54%
47 | COc1cccc2sc3cc(NCC[C@@H]4CCCN4C)ccc3c(=O)c12 | 72.2% (active)
48 | Cc1ccc2nc(SCC(=O)NC3CCCC3)[nH]c2c1 | 42.2%
49 | COc1ccccc1Oc1ccc(N/C=C2/CCCC2=O)cc1 | 0.2%
50 | O=C(O)CSc1c2c(nc3cc(C(=O)Nc4cccc(C(F)(F)F)c4)ccc13)CCCC2 | -2.1%
51 | CC(C)n1cnc2c(Nc3cccc(Cl)c3)nc(N(CCO)CCCO)nc21 | 95.2% (active)
52 | COc1ccccc1/C=C/C1=NC(=C\N(C)C)/C(=O)O1 | 57.2% (active)
53 | Cn1c(/C(C#N)=C2/CCCCCN2)nc2ccccc21 | 67.6% (active)
54 | Cc1cc(C)nc(N/N=C/c2c(C)oc3ccccc23)n1 | 11.9%
55 | COc1cc(C#Cc2ccc3cc(CCCO)oc(=O)c3c2)cc(OC)c1 | 1.38%
56 | CCOC(=O)c1cccc(NC(=O)c2ccc(F)cc2F)c1 | 5.88%
57 | Cc1cc2ncn(CCCCOc3ccccc3)c2cc1C | -0.22%
58 | O=C(C1CCN(C2CCN(Cc3cccc4c3OCO4)CC2)CC1)N1CCOCC1 | 4.05%
59 | CCCCC[C@@H]1C=C(C(=O)O)[C@H](c2ccc(C#N)cc2)N1S(=O)(=O)c1ccc(C)cc1 | -1.14%
60 | COc1ccc(C2=Nc3cc(C)ccc3OC2)cc1 | 30.2%
61 | c1ccc2c(CNn3cnnc3)cccc2c1 | 0.98%
62 | CC1CCc2c(sc3nc4n(c(=O)c23)CCS4)C1 (configuration not stated) | -1.18%
